Laboratory results from PubChem BioAssay (EPA / NIEHS).
Several values for one entry are separate records, joined by “and”; a condition that tells them apart may be missing. Identical values can stand only once. Where a structure was tested more than once in an assay, its records may differ in their call. Activity calls are given as the source filed them. How the source made its calls: active means hit-call score of the fitted dose curve at least 0.9, where 1 is the maximum; inactive means score below 0.9.

What was measured:
[1] = ATG_E_Box_CIS: Attagene CIS-FACTORIAL HepG2 Assay for human Enhancer Box (E-box) (AID 2282936); conditions: HepG2 E-box cis-reporter transcription, actives raise or lower the signal
Method in brief: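 Cells: HepG2 (human liver), transient MRTU transfection. Exposure 24 h. RNA → oligo(dT) RT → PCR → 6-FAM label → HpaI → CE. Activity fitted both directions relative to DMSO.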

[2] = ATG_M_61_CIS: Attagene CIS-FACTORIAL HepG2 Assay for M61 Transcription Factor (Internal Marker) (AID 2282937); conditions: HepG2 Attagene CIS-FACTORIAL M61 internal marker reporter; actives raise or lower the signal
Method in brief: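 Multiplexed reporter mRNA assay, HepG2 human hepatoma cells, 24 h treatment. Signal: FAM-labelled, HpaI-digested RT-PCR fragments by CE. Fit: bidirectional, baseline DMSO.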

[3] = ATG_EGR_CIS: Attagene CIS-FACTORIAL HepG2 Assay for human Early Growth Response 1 (EGR1) (AID 2282938); conditions: HepG2 Attagene CIS-FACTORIAL EGR reporter mRNA; actives raise or lower the signal
Method in brief: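 Multiplexed cis-reporter system in human hepatoma HepG2 cells, transiently transfected. Cells are dosed for 24 h; reporter transcripts are amplified, fluorescently tagged and sized by capillary electrophoresis, with DMSO as negative control.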

[4] = ATG_M_19_CIS: Attagene CIS-FACTORIAL HepG2 Assay for M19 Transcription Factor (Internal Marker) (AID 2282939); conditions: HepG2 Attagene CIS-FACTORIAL M19 internal marker reporter; actives raise or lower the signal
Method in brief: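 Signals come from fluorescence of labelled reporter-specific PCR fragments resolved by capillary electrophoresis, following 24 h treatment of HepG2 cells transfected with cis-promoter reporter units; activity was fitted in both directions relative to DMSO.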

[5] = ATG_ERE_CIS: Attagene CIS-FACTORIAL HepG2 Assay for Estrogen Response Element (ERE) (AID 2282940); conditions: HepG2 ERE cis-reporter, Attagene RNA transcript; actives raise or lower the signal
Method in brief: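 Fluorescence of capillary-separated, FAM-labelled reporter cDNA fragments indicates reporter mRNA levels in HepG2 cells exposed to chemicals for 24 h. Transient transfection with cis-regulated units; data fitted in both directions against DMSO.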

[6] = ATG_Ets_CIS: Attagene CIS-FACTORIAL HepG2 Assay for human Erythroblast Transformation Specific (ETS) (AID 2282941); conditions: HepG2 ETS cis-reporter transcription, actives raise or lower the signal
Method in brief: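 Steps: transfect HepG2 with multiple reporter units; treat compound 24 h; isolate RNA, DNase-treat, reverse-transcribe; PCR-amplify, label with 6-FAM, digest with HpaI; separate by capillary electrophoresis. Activity fitted both directions versus DMSO.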

[7] = target: Hepatocyte nuclear factor 3-beta (Homo sapiens) (UniProt Q9Y261); experiment: ATG_FoxA2_CIS: Attagene CIS-FACTORIAL HepG2 Assay for human Forkhead box A2 (FOXA2) (AID 2282942); conditions: HepG2 cis-reporter transcription factor activity, 24 h; actives raise or lower the signal
Hepatocyte nuclear factor 3-beta (Homo sapiens), sequence (Q9Y261 whole entry, looked up): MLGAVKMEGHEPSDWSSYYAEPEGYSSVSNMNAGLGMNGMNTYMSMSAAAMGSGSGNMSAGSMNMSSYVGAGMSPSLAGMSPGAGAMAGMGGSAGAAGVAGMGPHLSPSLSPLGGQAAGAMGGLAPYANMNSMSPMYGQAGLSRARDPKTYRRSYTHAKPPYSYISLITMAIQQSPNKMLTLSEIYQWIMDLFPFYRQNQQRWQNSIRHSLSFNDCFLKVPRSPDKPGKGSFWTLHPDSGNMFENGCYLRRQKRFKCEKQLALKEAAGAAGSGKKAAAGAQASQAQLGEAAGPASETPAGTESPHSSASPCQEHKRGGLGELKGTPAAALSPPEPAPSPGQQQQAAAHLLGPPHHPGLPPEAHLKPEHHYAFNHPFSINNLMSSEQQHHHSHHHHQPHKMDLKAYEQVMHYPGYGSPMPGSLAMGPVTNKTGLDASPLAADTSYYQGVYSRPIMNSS
Method in brief: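 Multiplexed cis-element reporter assay in transiently transfected HepG2. Twenty-four hours post-dosing, RNA was reverse-transcribed, amplified, FAM-labelled, HpaI-digested and separated by CE. Activity gain or loss relative to DMSO.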

[8] = ATG_FoxO_CIS: Attagene CIS-FACTORIAL HepG2 Assay for human Forkhead box O (FoxO) (AID 2282943); conditions: HepG2 Attagene cis-reporter, FoxO element, mRNA; actives raise or lower the signal
Method in brief: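 Human hepatoma HepG2 cells carry transiently introduced reporter transcription units controlled by cis promoter elements. Chemical treatment lasted 24 h, and mRNA signal was compared with DMSO.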

[9] = ATG_GATA_CIS: Attagene CIS-FACTORIAL HepG2 Assay for human GATA Binding Protein (AID 2282944); conditions: HepG2 GATA cis-element reporter, Attagene multiplex mRNA; actives raise or lower the signal
Method in brief: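 After transfecting HepG2 cells with multiple cis-regulated reporter units, chemicals are dosed for 24 h; isolated RNA undergoes RT-PCR and fluorescent labeling before capillary electrophoresis, with activity expressed against DMSO.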

[10] = ATG_GLI_CIS: Attagene CIS-FACTORIAL HepG2 Assay for human Zinc Finger Protein GLI1 (AID 2282945); conditions: HepG2, Attagene cis-factorial reporter mRNA, GLI element; actives raise or lower the signal
Method in brief: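 Bidirectional curve fits relative to DMSO, using reporter mRNA levels from RT-PCR plus capillary electrophoresis. Cells were HepG2 transiently carrying cis-regulated reporter constructs, harvested 24 h after dosing.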

SMILES	outcome [1]	outcome [2]	outcome [3]	outcome [4]	outcome [5]	outcome [6]	outcome [7]	outcome [8]	outcome [9]	outcome [10]	AC50 [5]	AC50 [1]	AC50 [3]	AC50 [6]	AC50 [8]	AC50 [9]
COc1nc(C)nc(NC(=O)NS(=O)(=O)c2ccccc2OCCCl)n1	inactive	inactive	inactive	inactive	inactive	inactive	inactive	inactive	inactive	inactive						
O=C(c1ccccc1)C1CCCCC1	inactive	inactive	inactive	inactive		inactive		inactive	inactive	inactive	17.4 µM (active) [middle of 4 runs]					
O=C(c1ccc(O)cc1O)c1ccc(O)cc1O	inactive	inactive	inactive	inactive		inactive		inactive	inactive	inactive	843 nM (active) [middle of 4 runs]					
CCC(C)OC(=O)N1CCCCC1CCO (centres undefined)	inactive	inactive	inactive	inactive		inactive		inactive	inactive	inactive						
CCCOC(=O)NCCCN(C)C	inactive	inactive	inactive	inactive		inactive		inactive	inactive	inactive						
S=C([S-])NCCNC(=S)[S-].[Mn+2]	inactive	inactive	inactive	inactive		inactive	inactive	inactive	inactive	inactive						
CCCCCOC(=O)COc1cc(N2C(=O)C3=C(CCCC3)C2=O)c(F)cc1Cl		inactive	inactive	inactive	inactive	inactive		inactive	inactive	inactive		50 µM (active)				
C[C@]12C[C@H](O)[C@H]3[C@@H](CCC4=CC(=O)CC[C@@]43C)[C@@H]1CC[C@@H]2C(=O)CO	inactive	inactive	inactive	inactive		inactive	inactive	inactive	inactive	inactive						
CSC(=O)c1cccc2nnsc12	inactive	inactive	inactive	inactive	inactive	inactive		inactive	inactive	inactive						
c1ccc(Nc2ccccc2)cc1	inactive	inactive	inactive	inactive		inactive	inactive	inactive	inactive	inactive						
COC(=O)CSc1cc(N=c2sc(=O)n3n2CCCC3)c(F)cc1Cl	inactive	inactive	inactive	inactive		inactive	inactive	inactive	inactive	inactive						
Oc1ccc(C(c2ccc(O)cc2)C(Cl)(Cl)Cl)cc1	inactive	inactive	inactive	inactive		inactive		inactive	inactive	inactive						
CCCCCCC(C)OC(=O)COc1nc(F)c(Cl)c(N)c1Cl (centres undefined)	inactive	inactive	inactive	inactive		inactive		inactive	inactive	inactive						
CCOC(=O)C(C)Oc1ccc(Oc2nc3ccc(Cl)cc3o2)cc1 (centres undefined)	inactive	inactive	inactive	inactive		inactive		inactive	inactive	inactive						
CCCCC(CC)COC(=O)c1ccccc1C(=O)O (centres undefined)	inactive	inactive	inactive	inactive		inactive		inactive	inactive	inactive						
CCOC(=O)C(C)Oc1ccc(Oc2cnc3cc(Cl)ccc3n2)cc1 (centres undefined)	inactive	inactive	inactive	inactive	inactive	inactive		inactive	inactive	inactive						

SMILES	outcome [1]	outcome [2]	outcome [3]	outcome [4]	outcome [5]	outcome [6]	outcome [7]	outcome [8]	outcome [9]	outcome [10]	AC50 [5]	AC50 [1]	AC50 [3]	AC50 [6]	AC50 [8]	AC50 [9]
N[C@@H](Cc1cc(I)c(Oc2ccc(O)c(I)c2)c(I)c1)C(=O)O	inactive	inactive	inactive	inactive		inactive		inactive	inactive	inactive						
COCCO	inactive	inactive	inactive	inactive	inactive	inactive		inactive	inactive	inactive						
C[C@]12CC[C@@H]3c4ccc(O)cc4C[C@@H](CCCCCCCCCS(=O)CCCC(F)(F)C(F)(F)F)[C@H]3[C@@H]1CC[C@@H]2O (some centres undefined)	inactive	inactive	inactive	inactive	inactive	inactive		inactive	inactive	inactive						
C#C[C@]1(O)CC[C@H]2[C@@H]3CCC4=CC(=O)CC[C@@H]4[C@H]3CC[C@@]21CC	inactive	inactive	inactive	inactive		inactive		inactive	inactive	inactive						
CCOC(=O)COc1cc(-n2ncc(C(F)(F)F)c(C)c2=O)c(F)cc1Cl	inactive	inactive	inactive	inactive	inactive	inactive		inactive	inactive	inactive						
CC1(C)C(C=C(Cl)Cl)C1C(=O)OCc1cccc(Oc2ccccc2)c1 (centres undefined)	inactive	inactive	inactive	inactive		inactive		inactive	inactive	inactive	21.3 µM (active)					
COC(=O)c1ccc(I)cc1S(=O)(=O)NC(=O)Nc1nc(C)nc(OC)n1	inactive	inactive	inactive	inactive		inactive	inactive	inactive	inactive	inactive						
COC(=O)c1ccccc1S(=O)(=O)NC(=O)Nc1nc(OC(F)F)cc(OC(F)F)n1	inactive	inactive	inactive	inactive	inactive	inactive		inactive	inactive	inactive						
CCOC(=O)[C@H](C)Oc1ccc(Oc2nc3ccc(Cl)cc3o2)cc1	inactive	inactive	inactive	inactive		inactive		inactive	inactive	inactive						
COc1c(Cl)ccc(Cl)c1C(=O)O	inactive	inactive	inactive	inactive	inactive	inactive		inactive	inactive	inactive						
C=CCOC(Cn1ccnc1)c1ccc(Cl)cc1Cl (centres undefined)	inactive	inactive		inactive		inactive	inactive	inactive	inactive	inactive			30.9 µM (active)			
CCCCOCCOCCOCc1cc2c(cc1CCC)OCO2	inactive	inactive	inactive	inactive		inactive		inactive	inactive	inactive						
CC(C)(C)[C@@H](O)[C@@H](Cc1ccc(Cl)cc1)n1cncn1	inactive	inactive		inactive					inactive	inactive			26.1 µM (active)	68.5 µM (active)	12.6 µM (active)	
OB(O)O	inactive	inactive	inactive	inactive	inactive	inactive		inactive	inactive	inactive						
CC(=O)[C@H]1CC[C@H]2[C@@H]3CCC4=CC(=O)CC[C@]4(C)[C@H]3CC[C@]12C		inactive	inactive	inactive		inactive		inactive	inactive	inactive	1.27 µM (active) [middle of 4 runs]		22.6 µM (active) and 50.7 µM (active) and 26.7 µM (active)		154 µM (active)	152 µM (active)
CCNc1nc(N)nc(Cl)n1	inactive	inactive	inactive	inactive		inactive		inactive	inactive	inactive						
